# An excerpt weighted towards active compounds, which were near 4.1% of everything screened.
# hcDAF12 agonist = H. contortus DAF-12 nuclear receptor activators, primary screen, cell-based, luminescence, HEK293, lit1-tk-luc reporter; activation, % at 6.8 µM; HEK293 hcDAF-12 lit1-tk-luc reporter; 0% DMSO, 100% Δ7-dafachronic acid; 370,000 compounds, 1.4% hits;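 active = activation above the mean of all tested compounds plus 3 SD, cut at about 5.5% in these data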
# DAX1 inh-1 = DAX1 (NR0B1) inhibitors on StAR promoter, primary screen, cell-based, luminescence, SF-1 (NR5A1), full-length DAX-1; HEK293T StAR-luciferase reporter, SF-1/DAX-1 repression relief; inhibition, % at 6.8 µM; 370,000 compounds, 1.1% hits; AID 652010, 2013;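 active = inhibition above the mean over all tested compounds plus 3 SD, cut at about 3.6% in these data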;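 also: higher inhibition means more luminescence from relief of DAX-1 repression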
# DAX1 inh-2 = DAX1 (NR0B1) inhibitors, primary screen, cell-based, HEK293, Gal4-DAX1, luciferase luminescence; Nuclear receptor subfamily 0 group B member 1 (Homo sapiens), P51843; 340,000 compounds, 0.99% hits; AID 504766, 2011; HEK293 Gal4-DAX1 luciferase reporter; inhibition, % at 6.75 µM;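 active = inhibition above the mean over all tested compounds plus 3 SD, cut at about 4.2% in these data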;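 also: inhibition shows as a rise in luminescence from relieved DAX1 repression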
# hgDAF12 agonist = H. glycines DAF-12 receptor agonists, primary screen, cell-based, luminescence, HEK293, GAL4 fusion, UAS-luciferase; AID 687014, 2013; HEK293 GAL4-hgDAF12 UAS-luciferase reporter, agonist luminescence; normalized to butyrate control; activation, % at 6.8 µM; 370,000 compounds, 1.8% hits;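 active = activation above a cutoff set at the mean of all screened compounds plus 3 SD, cut at about 10% in these data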
# ssDAF12 agonist = S. stercoralis DAF-12 nuclear receptor activators, primary screen, cell-based, luminescence, HEK293, GRIP1 co-expression, lit1-tk-luc | Nuclear hormone receptor DAF-12 (Strongyloides stercoralis) | HEK293 ssDAF-12/GRIP1 lit1-tk-luc reporter; % of 3 µM dafachronic acid response | activation, % at 6.8 µM | 370,000 compounds, 1% hits | AID 652126, 2013;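 active = activation above the mean over all tested compounds plus 3 SD, cut at about 0.9% in these data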
# LXRb hcDAF ctr = LXR agonists, Gal4 luciferase reporter, confirmation, counter-screen for hcDAF-12 agonist project, cell-based, luminescence, HEK293, H. contortus campaign; HEK293 Gal4-LXR tk-luc reporter, 24 h; normalized: DMSO 0%, positive control 100%; AID 743027, 2013; 3,400 tested, under 10 active; activation, % at 6.8 µM; shares compounds with hcDAF12 agonist;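 active = mean percent activation of the reporter above a cutoff set as the average over tested compounds plus their standard deviation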
# Target sequence (P55055 whole entry, looked up, the tested form may be a part): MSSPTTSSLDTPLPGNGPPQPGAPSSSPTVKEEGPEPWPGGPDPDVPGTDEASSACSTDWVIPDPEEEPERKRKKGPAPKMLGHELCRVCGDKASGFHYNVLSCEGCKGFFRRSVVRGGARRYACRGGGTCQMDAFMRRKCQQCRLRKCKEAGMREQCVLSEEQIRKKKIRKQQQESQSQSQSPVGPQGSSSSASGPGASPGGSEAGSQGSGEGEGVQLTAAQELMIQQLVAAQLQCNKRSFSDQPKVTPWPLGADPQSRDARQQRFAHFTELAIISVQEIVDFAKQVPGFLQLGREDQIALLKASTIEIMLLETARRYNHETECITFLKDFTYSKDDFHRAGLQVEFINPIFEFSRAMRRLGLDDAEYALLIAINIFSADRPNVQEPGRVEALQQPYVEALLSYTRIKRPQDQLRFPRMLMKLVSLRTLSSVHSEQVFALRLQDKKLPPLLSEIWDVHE
# hcDAF12 conf = H. contortus DAF-12 receptor agonists, confirmation, cell-based, luminescence, HEK293, lit1-tk-luc, triplicate; shares compounds with hcDAF12 agonist; HEK293 hcDAF-12 lit1-tk-luc reporter; % of Δ7-dafachronic acid response; activation, % at 6.8 µM; 3,400 compounds, 61% hits; AID 743032, 2013;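 active = mean activation across triplicate tests above the threshold derived from the earlier primary screen, cut at about 5.5% in these data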
# Hits are given with their value; 0 = inactive; - = no result given.
SMILES,hcDAF12 agonist,DAX1 inh-1,DAX1 inh-2,hgDAF12 agonist,ssDAF12 agonist,LXRb hcDAF ctr,hcDAF12 conf
CCOC(=O)c1cn[nH]c1NC(=S)Nc1ccc(Cl)cc1,7.9,0,-,0,0,0,10.4
Fc1ccc(-c2cc(-c3nnc4sc(Cc5cccs5)nn34)[nH]n2)cc1,0,0,-,0,0,-,-
O=C(COC(=O)c1n[nH]c2ccccc12)Nc1ccccc1F,6.8,0,0,0,1.8,0,8.2
COc1ccc(Br)cc1CN1CCC(N2CCCC2)CC1,0,0,0,0,0,-,-
COC(=O)c1cc(-c2ccc(C)c3ccccc23)c(=O)n2c1CCC2,0,0,-,0,0,-,-
O=C(C(=O)N1CCN(C(=O)OCc2ccccc2)CC1)c1cccnc1,0,0,-,0,0,-,-
CC1=C(C(=O)N(C(C)C)C(C)C)CC(CC(=O)NCc2ccco2)C(=O)N1Cc1ccc(C(C)(C)C)cc1 (configuration not stated),0,0,-,0,0,-,-
CN(C)CCCN(C(=O)c1sc2ccccc2c1Cl)c1nc2ccc(F)cc2s1,7.6,0,0,0,0,0,8.0
COC(=O)C1=C(C)NC2=C(C(=O)CCC2)C1c1coc2ccccc2c1=O (configuration not stated),0,0,0,0,0,-,-
COc1ccc(S(=O)(=O)N(C)C[C@@H]2Oc3c(NC(=O)Nc4ccccc4)cccc3C(=O)N([C@@H](C)CO)C[C@H]2C)cc1,0,-,-,0,0,-,-
Oc1cccc(Nc2nc(O)c(/C=C3\C=Nc4ccccc43)s2)c1,6.8,0,0,0,0,0,7.0
CCOC(=O)c1c(C)oc2c1c1c(c3ccccc32)OCN(CCCC(=O)O)C1,8.9,0,5.0,0,1.2,0,11.8
COc1ccccc1C(=O)NNC(=O)c1cccc(O)c1,10.3,0,0,0,2.6,0,15.0
C/C(CC(=O)Nc1ccccn1)=N\NC(=O)c1ccccc1O,10.6,0,0,0,1.0,0,9.1
Cc1ccc(CONC(=O)c2ccc(Cl)cc2)cc1,0,0,0,0,0,-,-
C=CCN1[C@H](C)COc2cccc(N3CCCC3)c2S1(=O)=O,0,0,-,0,0,-,-
O=C(NCC1COc2ccccc2O1)c1ccc(NC(=O)c2cccc(F)c2F)cc1 (configuration not stated),0,0,-,0,0,-,-
Cc1ccc2nc(-c3ccccn3)[nH]c2c1,8.7,0,0,0,0,0,0
CCc1ccc(-n2nc3cc(C)c(N)cc3n2)cc1,16,0,0,14,4.1,0,20
Cn1ccc(C(=O)N/N=C/c2c[nH]c3ccccc23)n1,12.1,0,0,0,0.9,0,0
CCCn1cnc2c(SCc3ccccn3)nc(N)nc21,0,0,0,0,0,-,-
O=C(C[n+]1cc(Br)cc2ccccc21)c1ccc(Cl)cc1,8.2,0,0,0,0,0,0
CCNC(=O)C[C@H]1CC[C@H]2[C@@H](COc3ccc(NC(=O)c4ccc5c(c4)OCO5)cc3C(=O)N2C)O1,0,0,-,0,0,-,-
Clc1ccc(C2Nc3cccc4cccc(c34)N2)cc1,0,0,0,0,0,-,-
CN(C)c1nc(N)nc(-c2nc3ccccc3s2)n1,9.3,0,0,11,1.6,0,16
SMILES,hcDAF12 agonist,DAX1 inh-1,DAX1 inh-2,hgDAF12 agonist,ssDAF12 agonist,LXRb hcDAF ctr,hcDAF12 conf
OC(c1ccccc1)(c1ccccc1)C1CCN(CCCOc2ccc(-c3cccnc3)cc2)CC1,0,0,-,0,0,-,-
CCOC(=O)[C@]12CCCC=C1N(Cc1ccc(OC)cc1)C(=O)[C@@H]2CC(=O)N1CCC(c2ccccc2)CC1,0,0,-,0,0,-,-
Cc1sc2nc3ccc(NCc4ccco4)nn3c(=O)c2c1C,0,0,0,0,0,-,-
Nc1[nH]c2cc(C(F)(F)F)ccc2c1C(=O)NCc1ccc(F)cc1,7.0,0,-,0,0,0,0
O=C(Cc1ccccc1[N+](=O)[O-])Nc1ccc(S(=O)(=O)N2CCCC2)cc1,9.7,0,0,0,1.0,0,0
CCCC1CCC2(CC1)CCC2OC(=O)Nc1cccc(Cl)c1 (configuration not stated),0,-,-,0,0,-,-
O=S(=O)(Nc1c(O)ccc2ccccc12)c1ccc(F)cc1,8.1,0,0,0,1.1,0,8.6
Cc1cc(O)c(C(=O)/C=C/c2ccccc2O)c(=O)o1,6.8,0,0,0,0,0,0
NC(=O)C1CCCN(C(=S)Nc2ccccc2)C1 (configuration not stated),0,0,0,0,0,-,-
OCC#CCSc1nnc(-c2ccncc2)o1,0,0,0,0,0,-,-
CCN(c1ccccc1)S(=O)(=O)c1cccc(C(=O)OCC(=O)c2c(N)n(C)c(=O)n(C)c2=O)c1,0,0,0,0,0,-,-
Cc1ccc(NC(=O)C2=C(O)CCn3c2nc2ccccc23)cc1,8.9,0,0,0,1.9,0,0
CC1=NN(c2ccccc2)C(=O)/C1=C/c1ccc[nH]1,7.6,0,0,0,1.1,0,8.8
Cc1cc(NN=Cc2ccccn2)nc2ccccc12,0,0,-,0,0,-,-
O=C(O)c1ccccc1Nc1cccc(OCc2ccc3ccccc3n2)c1,6.6,0,0,0,0,0,0
O=C(Cn1cc([N+](=O)[O-])cn1)NCc1cc2ccccc2[nH]1,8.0,0,0,0,0,0,0
O=C(NC1CCCCN(Cc2ccc(Cl)cc2)C1=O)c1cccs1 (configuration not stated),0,0,-,0,0,-,-
c1ccc(-c2nc3c(ccc4ccccc43)[nH]2)nc1,8.9,0,0,11.8,0,0,8.1
O=C(NCC1CCN(C(=O)C(=O)c2cccs2)CC1)c1ccc2c(c1)CCO2,0,0,-,0,0,-,-
O=[N+]([O-])c1ccccc1-c1ccc(C(=S)N2CCCC2)o1,9.4,0,0,0,1.8,0,9.7
CCCCC(CCC(=O)Nc1cccc([N+](=O)[O-])c1)C(=O)O (configuration not stated),0,0,0,0,0,-,-

# Source: PubChem BioAssay
